# System: Plasmodium falciparum
# Assay: GSK_TCMDC: Inhibition of Plasmodium falciparum 3D7 in whole red blood cells, using parasite LDH activity as an index of growth. Test compounds present at 2uM
# Assay type: functional
row,SMILES,Inhibition [%]
1,Fc1ccc2[nH]c(-c3ccc(-c4ccc(CNCCc5ccncc5)cc4)cc3)nc2c1.O=C(O)C(F)(F)F,100
2,Cn1cncc1C(=O)Nc1cccc(-c2cccc(-c3nc4cc(C(F)(F)F)ccc4[nH]3)c2)c1,100
3,O=C(/C=C/c1ccc(Cl)c(Cl)c1)NCCCCCN1CCC(c2n[nH]c(-c3ccccc3)c2Br)CC1,95
4,O=C(NCC1CCN(Cc2ccc(F)cc2)C1)c1cc(-c2cccc(C(F)(F)F)c2)cs1.O=C(O)C(F)(F)F (stereo not given),93

# System: Plasmodium falciparum
# Assay: GSK_TCMDC: Inhibition of Plasmodium falciparum Dd2 in whole red blood cells, using parasite LDH activity as an index of growth. Test compounds present at 2uM
# Assay type: functional
row,SMILES,Inhibition [%]
1,Cc1ccc(NC(=S)NC2CCN(CCCCCNC(=O)/C=C/c3ccc(Cl)c(Cl)c3)CC2)cc1Cl,56
2,Cc1cc(NC(=O)c2ccsc2)ccc1OC1CCN(Cc2ccc(F)cc2)CC1.O=C(O)C(F)(F)F,47
3,Cc1cccc2nc(-c3ccc(-c4cccc(CN5CCN(c6ccncc6)CC5)c4)cc3)[nH]c12.O=C(O)C(F)(F)F,99
4,CC(C)C1=C[C@H]2C[C@]3(C4OCCO4)[C@@H]4CC[C@@H](C)[C@H]4C[C@@]2(COCc2cccc(C#N)c2)[C@]13C(=O)OC(c1ccccc1)c1ccccc1,92
5,CC(C)N1CCC(NC(=O)N2CCCN(c3ncnc4cc(-c5ccc(Cl)cc5)sc34)CC2)CC1.O=C(O)C(F)(F)F,7
6,CCc1ccccc1N1CCN(CCCC(=O)c2ccc(NC(=O)c3ccc(Cl)cc3)cc2)CC1,4
7,O=C(NC1CC1)c1ccc(N2CCCC(COc3ccccc3F)C2)nc1 (stereo not given),92
8,CN(C)CCN(C)Cc1ccc(-c2ccc3c(Nc4ccc(Oc5ccccn5)cc4)ccnc3c2)o1,100
9,CCC1CN2CCc3c([nH]c4ccccc34)[C@@H]2C[C@@H]1CC1NCCc2cc(OC)c(OC)cc21.Cl (stereo not given in full),67
10,CC(C)(CNC(=O)/C=C/c1ccc(Cl)c(Cl)c1)CNc1cc(=O)c2ccccc2[nH]1,29
11,CN(C)c1ccc(C(c2ccc(N(C)C)cc2)c2cc([N+](=O)[O-])ccc2Cl)cc1,67
12,COc1cccc(Nc2nc(C)cc(NC3CCN(Cc4ccccc4)CC3)n2)c1,46
13,Cc1cc(-c2nc3cncc(-c4cccc(CN5CCCC5Cc5cccnc5)c4)c3n2C)nn1C.O=C(O)C(F)(F)F (stereo not given),73
14,COc1cc(-c2ccccc2)ccc1C(=O)Nc1ccc2c(c1)N(C)CCC2,75
15,Br.c1cc(Nc2nc(-c3ccc(-c4csc(Nc5ccncc5)n4)cc3)cs2)ccn1,99
16,COc1cc2c(cc1OC)-c1cc(=Nc3c(C)cc(C)cc3C)n(C)c(=O)n1CC2.Cl,29

row,SMILES,Inhibition [%]
1,COc1ccc(C2C(C(=O)Nc3cc(OC)c(OC)c(OC)c3)c3cc(OC)c(OC)cc3C(=O)N2C)cc1 (stereo not given),100
2,O=C(NCCN1CCCCC1)c1ccc(CNC(=O)c2ccc(O)c(-c3cccc(C(F)(F)F)c3)c2)cc1,47
3,Cl.N=C(N)c1ccc(-c2cc3ccc(C(=N)N)cc3[nH]2)cc1,99
4,Clc1ccc(Cl)c2[nH]c(CNCCCNc3nc4ccccc4[nH]3)cc12,39
5,Cc1noc(C)c1-c1cccc(CNCc2ccc(-c3ccc(-c4nc5ccccc5[nH]4)s3)cc2)c1.O=C(O)C(F)(F)F,79
6,O=C(c1ccc(Cl)cc1)N1CCCC(C(=O)N(Cc2nnc(-c3ccccc3Cl)o2)C2CC2)C1 (stereo not given),96
7,Cc1ccc2nc(-c3ccc(/C=C/C(=O)NC4CCN(Cc5ccccc5)CC4)cc3)[nH]c2c1C,92
8,Cl.NC(=O)c1cccc(Nc2nccc(Nc3ccc(Oc4c(Cl)cccc4Cl)c(Cl)c3)n2)c1,17
9,Cc1cccc2nc(-c3ccc(-c4cccc(NC(=O)c5cncn5C)c4)s3)[nH]c12,16
10,N#Cc1ccc(-c2cnc3ccc(NCCc4cccnc4)nn23)cc1,81
11,NC(=O)c1cccc(C(=O)Nc2cccc(-c3cccc(-c4nc5ccccc5[nH]4)c3)c2)c1,78
12,NCc1ccc(CNCc2cccc(-c3cccc(-c4nc5cc(F)ccc5[nH]4)c3)c2)cc1.O=C(O)C(F)(F)F,34
13,COc1ccc(CC(=O)Nc2ccc(Nc3nc(C)cc(N4CCCC4)n3)cc2)cc1,65
14,CC(=O)Nc1cccc(/C=C/C(=O)N2CCC(N3CCCCC3)CC2)c1,0
15,Clc1ccc(-c2nc3cc(-c4ccc5nc(-c6ccc(Cl)cc6)[nH]c5c4)ccc3[nH]2)cc1,99
